Test [1] can be described thus: Nuclear factor erythroid 2-related factor 2/antioxidant responsive element (Nrf2/ARE) small molecule agonists: qHTS cell viability counter screen in human keratinocytes (AID 1919968; active = well fitted curve in the direction sought with a large enough effect in the repeat runs; an effect the other way counts as inactive or inconclusive; also: nearly all actives have a fitted effect of over 55% in size; also: potency is read from the fitted curve at half-maximal effect). Summed up: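 Cytotoxicity was multiplexed with the Nrf2/ARE luciferase assay in the same wells. Stably transfected HaCaT keratinocytes were treated with test compounds for 23 h at 37 C. Cell viability was then measured by CellTiter-Fluor fluorescence.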
For orientation: In qHTS, concentration-response curves come from the screen itself.

Test [2] has as its target KiSS-1 receptor (Homo sapiens) (UniProt Q969F8). The test is described as follows: Human kisspeptin (KISS1R) small molecule agonists, calcium flux assay in KISS1R-HEK293 cells (AID 1920064; active = well fitted curve in the direction sought with a large enough effect in the repeat runs; an effect the other way counts as inactive or inconclusive). Summed up:
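Agonist activity is monitored as intracellular calcium rise in engineered HEK293 cells carrying human KISS1R. Cells are dye-loaded for 1 h at 37 C before compound addition, and fluorescence is recorded for 3 min.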
(In general: Calcium assays in cells follow changes in intracellular calcium, usually with a dye or a luminescent sensor.)

The nature of test [3]: G protein-coupled receptor (GPCR) small molecule agonists, calcium flux assay: HEK293 wild type cell line counter screen (AID 1920065). Summed up:
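Seed cells, incubate 18 h (37 C, 5% CO2); add calcium dye, 1 h at 37 C; pin-transfer compounds, ATP control or DMSO; read fluorescence 480/540 nm each second for 3 min.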

Test [4] is described as follows: p53 small molecule agonists, cell-based qHTS assay with human liver microsomes (AID 1963577). An outline of the steps:
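Cells carrying a p53-responsive bla reporter were rested 5 h (37 C, 5% CO2) before compound transfer. Human liver microsomes plus NADPH, 0.5 mg/mL final apiece, supplied metabolism during the 16 h 37 C exposure.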

The nature of test [5]: p53 small molecule agonists, cell-based qHTS assay with rat liver microsomes (AID 1963578). An outline of the steps:
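Fluorescence from a beta-lactamase reporter under a p53 response element was measured after cells had been incubated 16 h at 37 C with test compound and rat liver microsomes plus NADPH (0.5 mg/mL final each).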

Test [6] in a line: p53 small molecule agonists, cell-based qHTS assay with human liver microsomes: qHTS cell viability counter screen (AID 1963579). Also: nearly all actives have a fitted effect of over 45% in size. An outline of the steps: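 Seed p53RE-bla cells at 4,000 per well; incubate 5 h at 37 C; add compound, human liver microsomes and NADPH; incubate 16 h at 37 C; add CellTiter-Glo; after 30 min at room temperature, read luminescence.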
A short description of test [7]: p53 small molecule agonists, cell-based qHTS assay with rat liver microsomes: qHTS cell viability counter screen (AID 1963580). Also: nearly all actives have a fitted effect of over 45% in size. An outline of the steps: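 After the beta-lactamase ratio was read, CellTiter-Glo was added to the same wells and luminescence measured at 30 min; cells had been treated 16 h at 37 C with compounds, rat liver microsomes and NADPH (0.5 mg/mL final each).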

Test [8] in a line: p53 small molecule agonists, cell-based qHTS assay: qHTS cell viability counter screen (AID 1963581). Also: nearly all actives have a fitted effect of over 45% in size. An outline of the steps: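 Viability was counter-screened in parallel with the p53 agonist reporter by measuring intracellular ATP luminescence in the same HCT-116 p53RE-bla wells after 16 h compound treatment at 37 C.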
A short description of test [9]: p53 small molecule agonists, cell-based qHTS assay (AID 1963582; active = well fitted activation curve with a large enough effect in the signal ratio in the repeat runs, not every such curve was filed as active; the % refers to the signal ratio). Summed up:
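Cells carrying a p53-responsive bla reporter are treated with test compounds for 16 h at 37 C; beta-lactamase activity is then detected with LiveBLAzer B/G FRET substrate after 2 h at room temperature.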

Test [10] has as its target 5-hydroxytryptamine receptor 2A (Homo sapiens) (UniProt P28223). Briefly: 5-hydroxytryptamine receptor 2A (HTR2A) small molecule antagonists, cell-based qHTS assay (AID 1963586). Also: nearly all actives have a fitted effect of over 45% in size. Summed up:
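CHO cells stably expressing human HTR2A were plated for 18 h at 37 C, then loaded with calcium dye for 1 h. Compounds were preincubated 5 min at room temperature before DOI (4 nM solution) was added. Kinetic fluorescence was read for 3 min.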

The target is the same in test [11]. Briefly: 5-hydroxytryptamine receptor 2A (HTR2A) small molecule agonists, cell-based qHTS assay (AID 1963587). Also: nearly all actives have a fitted effect of over 30% in size. An outline of the steps: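 CHO cells stably expressing human HTR2A, plated 18 h, loaded with calcium dye 1 h at 37 C. Agonist mode: compounds added and intracellular calcium fluorescence recorded kinetically for 2 min at 1 sec intervals.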
Test [12] has as its target Muscarinic acetylcholine receptor M1 (Homo sapiens) (UniProt P11229). The test is described as follows: Cholinergic receptor muscarinic 1 (CHRM1) small molecule antagonists, cell-based qHTS assay (AID 1963588). Also: nearly all actives have a fitted effect of over 40% in size. Summed up:
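Compounds were tested at 15 concentrations in three independent runs. Dye-loaded CHRM1-CHO cells were exposed 5 min at room temperature before stimulation by acetylcholine added at 50nM. Intracellular calcium was read kinetically on FDSS for 3 min.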

Test [13] shares this target. The test is described as follows: Cholinergic receptor muscarinic 1 (CHRM1) small molecule agonists, cell-based qHTS assay (AID 1963589). Also: nearly all actives have a fitted effect of over 35% in size. Summed up: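 Cells were plated and incubated 18 h at 37 C/5% CO2, loaded with calcium dye for 1 h at 37 C, then treated with compounds in DMSO. Fluorescence was recorded kinetically at 1 sec intervals.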
Test [14] in a line: cAMP Responsive Elements (CRE) small molecule agonists, cell-based qHTS assay (AID 1963590). Summed up:
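Cells carrying a CRE-driven beta-lactamase reporter (HEK 293T) are seeded, incubated overnight (18 h), and treated with test compounds for 3 h at 37 C; reporter activity is then detected with a FRET substrate after 2 h at room temperature.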

Test [15] can be described thus: cAMP Responsive Elements (CRE) small molecule antagonists, cell-based qHTS assay (AID 1963591; active = well fitted inhibition curve with a large enough effect in the signal ratio in the repeat runs, not every such curve was filed as active; the % refers to the signal ratio). Summed up: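 Cells (CRE-bla HEK 293T, DMEM with 10% dialyzed FBS and 25 mM HEPES) are seeded and incubated 18 h. Compounds are added with NKH477 agonist at 0.25 uM final for 3 h, then FRET substrate for 2 h.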
Test [16] deals with Beta-2 adrenergic receptor (Homo sapiens) (UniProt P07550). The test is described as follows: Adrenergic beta2 receptor (ADRB2) small molecule antagonists, cell-based qHTS assay (AID 1963592). Also: series mostly up to about 92 µM; nearly all actives have a fitted effect of over 50% in size. An outline of the steps:
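Assay format: CHO-ADRB2 cells, 18-20hr seeding at 37C/5% CO2, then compound plus 1nM isoproterenol agonist mix for 0.5hr RT. Homogeneous time-resolved fluorescence cAMP detection after 1hr, expressed as 665/615 nm ratio.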

Test [17] shares this target. The test is described as follows: Adrenergic beta2 receptor (ADRB2) small molecule agonists, cell-based qHTS assay (AID 1963593).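 Also: CHO cells stably overexpressing human ADRB2.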 Summed up:
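CHO cells stably over-expressing ADRB2 were plated overnight at 37C, then dosed with compounds plus a stimulation mix containing 100uM IBMX and 25uM Ro-20-1724 for 0.5hr at room temperature. cAMP was measured by HTRF competition, 1hr.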

Test [18] addresses D(2) dopamine receptor (Homo sapiens) (UniProt P14416). Briefly: Dopamine D2 receptor (DRD2) small molecule agonists, cell-based qHTS assay (AID 1963594). Also: nearly all actives have a fitted effect of over 35% in size. Summed up: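 HEK293 cells stably expressing human DRD2, pre-treated with PDE inhibitor Ro20-1724 (0.1 mM final) and compound 10 min at room temperature, then stimulated with NKH477 (200nM […]) for 30 min. cAMP read by HTRF (665/620 nm).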

The target is the same in test [19]. Briefly: Dopamine D2 receptor (DRD2) small molecule antagonists, cell-based qHTS assay (AID 1963595; active = well fitted inhibition curve with a large enough effect in the signal ratio in the repeat runs, with a control signal flat; the % refers to the signal ratio). Summed up:
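HEK293 cells stably expressing DRD2, preincubated with 0.1 mM Ro20-1724 and compounds 10 min, were stimulated with 200 nM NKH477 plus 12 nM quinpirole for 30 min at room temperature; cAMP measured by HTRF (665/620 nm).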

The record followed here is PubChem BioAssay (Tox21).

Values joined by “and” are separate entries in the source; they are usually repeats but may differ in a detail not shown here. Identical values can stand only once. Results filed as inconclusive are left out. Active and inactive are the calls of the source. Unless noted, calls follow the shape of the full dose curve.

Sequence of 5-hydroxytryptamine receptor 2A (Homo sapiens) (P28223 whole entry, looked up): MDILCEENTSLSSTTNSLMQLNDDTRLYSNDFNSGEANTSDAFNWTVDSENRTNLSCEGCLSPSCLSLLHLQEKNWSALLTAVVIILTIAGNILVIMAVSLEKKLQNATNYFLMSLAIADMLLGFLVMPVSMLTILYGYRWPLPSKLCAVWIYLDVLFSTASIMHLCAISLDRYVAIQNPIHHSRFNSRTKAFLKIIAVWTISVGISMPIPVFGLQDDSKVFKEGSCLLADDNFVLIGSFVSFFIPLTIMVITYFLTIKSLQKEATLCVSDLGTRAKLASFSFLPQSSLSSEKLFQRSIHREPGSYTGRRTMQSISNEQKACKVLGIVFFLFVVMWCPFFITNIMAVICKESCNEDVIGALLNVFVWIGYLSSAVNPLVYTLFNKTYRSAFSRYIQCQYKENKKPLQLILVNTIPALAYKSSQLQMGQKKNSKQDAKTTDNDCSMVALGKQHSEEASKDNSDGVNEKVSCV
Sequence of Muscarinic acetylcholine receptor M1 (Homo sapiens) (P11229 whole entry, looked up): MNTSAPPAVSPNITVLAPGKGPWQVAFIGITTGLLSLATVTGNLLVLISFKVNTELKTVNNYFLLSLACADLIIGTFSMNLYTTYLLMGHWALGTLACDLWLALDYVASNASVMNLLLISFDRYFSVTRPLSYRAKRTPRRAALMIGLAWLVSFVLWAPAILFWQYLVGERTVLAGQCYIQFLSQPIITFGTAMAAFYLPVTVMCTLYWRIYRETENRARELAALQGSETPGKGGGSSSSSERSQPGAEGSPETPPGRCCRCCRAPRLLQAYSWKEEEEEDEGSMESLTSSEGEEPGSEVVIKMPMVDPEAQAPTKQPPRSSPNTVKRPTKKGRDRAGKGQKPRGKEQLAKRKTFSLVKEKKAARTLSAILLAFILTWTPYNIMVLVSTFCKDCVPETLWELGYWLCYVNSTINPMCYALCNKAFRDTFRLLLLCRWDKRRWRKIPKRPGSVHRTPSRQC
Sequence of KiSS-1 receptor (Homo sapiens) (Q969F8 whole entry, looked up): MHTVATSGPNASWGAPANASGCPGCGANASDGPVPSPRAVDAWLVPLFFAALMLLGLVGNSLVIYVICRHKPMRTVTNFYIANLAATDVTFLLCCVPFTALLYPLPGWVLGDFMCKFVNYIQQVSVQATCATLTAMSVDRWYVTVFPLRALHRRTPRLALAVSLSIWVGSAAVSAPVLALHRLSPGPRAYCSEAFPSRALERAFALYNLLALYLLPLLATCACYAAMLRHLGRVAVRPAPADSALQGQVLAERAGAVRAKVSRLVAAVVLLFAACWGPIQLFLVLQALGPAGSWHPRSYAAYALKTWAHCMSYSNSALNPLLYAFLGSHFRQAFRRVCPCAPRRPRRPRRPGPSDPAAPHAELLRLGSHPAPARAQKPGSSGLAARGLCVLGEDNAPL
Sequence of D(2) dopamine receptor (Homo sapiens) (P14416 whole entry, looked up): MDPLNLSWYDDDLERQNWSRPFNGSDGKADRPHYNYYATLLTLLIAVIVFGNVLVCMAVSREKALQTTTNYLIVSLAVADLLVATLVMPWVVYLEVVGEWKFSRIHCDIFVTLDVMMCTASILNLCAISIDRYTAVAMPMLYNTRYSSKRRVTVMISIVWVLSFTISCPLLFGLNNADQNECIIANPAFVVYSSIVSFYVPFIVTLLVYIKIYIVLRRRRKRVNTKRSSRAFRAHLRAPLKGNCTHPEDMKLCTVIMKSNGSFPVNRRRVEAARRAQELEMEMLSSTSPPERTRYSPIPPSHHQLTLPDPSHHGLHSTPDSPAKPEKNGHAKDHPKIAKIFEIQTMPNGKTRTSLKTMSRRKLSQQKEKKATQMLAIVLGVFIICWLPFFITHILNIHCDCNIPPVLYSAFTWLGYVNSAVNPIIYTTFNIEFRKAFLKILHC
Sequence of Beta-2 adrenergic receptor (Homo sapiens) (P07550 whole entry, looked up): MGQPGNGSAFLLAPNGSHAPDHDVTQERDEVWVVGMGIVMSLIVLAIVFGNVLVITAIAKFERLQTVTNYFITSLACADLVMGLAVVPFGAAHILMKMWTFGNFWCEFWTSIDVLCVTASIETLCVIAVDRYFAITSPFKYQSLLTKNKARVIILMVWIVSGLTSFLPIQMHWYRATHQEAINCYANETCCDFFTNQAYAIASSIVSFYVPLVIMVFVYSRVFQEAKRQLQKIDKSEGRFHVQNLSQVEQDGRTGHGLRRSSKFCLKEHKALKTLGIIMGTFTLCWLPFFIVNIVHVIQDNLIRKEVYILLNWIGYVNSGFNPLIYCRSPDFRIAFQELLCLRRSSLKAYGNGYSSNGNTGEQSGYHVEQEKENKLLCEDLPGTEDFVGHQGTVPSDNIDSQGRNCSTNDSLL

Consider `OCC(Cl)CCl` (stereo not drawn), for which the Potency result in test [1], in [2], in test [3], in test [4], in test [5] and in [6] was “inactive” each time. Further, the Potency entry in test [7], in test [8], in [9], in test [10], in test [11] and in test [12] was “inactive” in each case. Moreover, the Potency entry in [13], in test [14], in [15], in test [16], in test [17] and in [18] was “inactive” throughout. For the same molecule, the Potency result in test [19] was “inactive”.

As for `c1ccc2c(c1)-c1cccc3cccc-2c13`, the Potency result in test [1], in test [2], in test [3], in test [4], in test [6] and in [7] was “inactive” each time. In addition, the Potency result in test [8], in test [9], in [10], in test [12], in [13] and in test [14] was “inactive” each time. Further, the Potency entry in test [15], in test [16], in [18] and in test [19] was “inactive” in each case.

On to `CNc1cnn(-c2cccc(C(F)(F)F)c2)c(=O)c1Cl`, for which the Potency result in test [1], in [2], in [3], in [4], in test [5] and in [7] was “inactive” in each case. Besides, the Potency result in test [9], in test [10], in test [11], in [12], in test [13] and in test [14] was “inactive” throughout. Besides, the Potency result in [15], in test [16], in test [17] and in test [19] was “inactive” in each case.

`CN(C)c1ccc(N=O)cc1`: in test [1], the Potency is 27.4 µM (active) and 54.5 µM (active). The Potency entry in test [2], in test [3], in test [4], in test [6], in test [7] and in [8] was “inactive” throughout. Further, the Potency result in test [10], in test [11], in test [12] and in test [13] was “inactive” each time.

With `CON(C)C(=O)Nc1ccc(Cl)c(Cl)c1`, the Potency result in test [1], in test [2], in test [3], in test [4], in [5] and in test [6] was “inactive” each time. For the same molecule, the Potency result in test [7], in [8], in [9], in test [10], in test [11] and in test [12] was “inactive” each time. The Potency entry in test [13], in test [14], in test [15], in test [16], in test [17] and in test [18] was “inactive” throughout. The Potency result in [19] was “inactive”.

Turning to `CC(Cl)Cl`, the Potency result in test [1], in test [2], in test [3], in [4], in test [5] and in test [6] was “inactive” each time. Moreover, the Potency entry in [8], in test [9], in test [10], in test [11], in test [12] and in test [13] was “inactive” throughout. The Potency result in test [14], in test [15], in test [16], in test [18] and in [19] was “inactive” each time.

Take `COc1cc2c(cc1OC)[C@@]13CCN4CC5=CCO[C@H]6CC(=O)N2[C@H]1[C@H]6[C@H]5C[C@H]43`: the Potency result in test [1], in [2], in test [3], in [4], in test [5] and in test [6] was “inactive” throughout. Besides, the Potency result in test [8], in test [9], in test [10], in test [11], in [12] and in test [13] was “inactive” in each case. Further, the Potency result in [15], in [16] and in test [18] was “inactive” in each case.
